Test results: PubChem BioAssay AID1159580 (chemical genetic matrix, 2015)
“And” between values parts separate entries of the source, which are not always exact repeats. Equal values may be shown once. Hit rate of the full screen: of about 5,500 compounds, about 2,000 (36%) were called active. Another 18% or so got no clear call; they are omitted. Cut-off read from the data, not from the text of the source: active = normalized growth mostly below about 0.91 (no sharp cut-off); inconclusive = no clear call, values can overlap the other calls; inactive = mostly above about 0.92. This is one part of the list.

Assay: chemical genetic growth profiling, strain panel (AID 1159580);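 note: tested at 20 µM; growth read once vehicle control cultures reached saturation at 30 °C; 1 = growth at the plate median or of vehicle wells; lower values mean less growth of the strain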
Conditions: S. cerevisiae deletion strains, growth OD

Measured: normalized growth

C[C@]12C=CC(=O)C=C1CCC1C2C(=O)C[C@@]2(C)C1CC[C@]2(O)C(=O)CO (stereo not given in full)
inactive: locus YAL013W, strain DEP1, hits give low values 0.992 | locus YAL021C, strain ccr4, hits give low values 1.03 | locus YAL026C, strain drs2, hits give low values 1.02 | locus YAL030W, strain snc1, hits give low values 0.997 | locus YBL061C, strain skt5, hits give low values 0.992 | locus YBR009C, strain hhf1, hits give low values 1.01 | locus YBR021W, strain FUR4, hits give low values 0.985 | locus YBR023C, strain chs3, hits give low values 1.01 | locus YBR171W, strain sec66, hits give low values 0.979 | locus YBR229C, strain ROT2, hits give low values 0.954 | locus YBR231C, strain swc5, hits give low values 1.01 | locus YBR279W, strain paf1, hits give low values 1 | locus YCL011C, strain gbp2, hits give low values 1 | locus YCL016C, strain dcc1, hits give low values 1.01 | locus YCL029C, strain bik1, hits give low values 0.978 | locus YCL061C, strain MRC1, hits give low values 1 | locus YCL069W, strain vba3, hits give low values 0.996 | locus YCR088W, strain abp1, hits give low values 0.989 | locus YDL005C, strain med2, hits give low values 0.981 | locus YDL035C, strain GPR1, hits give low values 0.981 | locus YDL040C, strain nat1, hits give low values 0.995 | locus YDL074C, strain BRE1, hits give low values 0.965 | locus YDL101C, strain DUN1, hits give low values 0.985 | locus YDL134C, strain PPH21, hits give low values 0.992 | locus YDL185W, strain tfp1, hits give low values 0.983 | locus YDL192W, strain arf1, hits give low values 0.997 | locus YDR001C, strain nth1, hits give low values 1 | locus YDR069C, strain doa4, hits give low values 0.98 | locus YDR101C, strain arx1, hits give low values 0.991 | locus YDR137W, strain rgp1, hits give low values 1.01 | locus YDR150W, strain NUM1, hits give low values 0.987 | locus YDR159W, strain sac3, hits give low values 1.01 | locus YDR162C, strain NBP2, hits give low values 0.992 | locus YDR195W, strain ref2 0.916 | locus YDR297W, strain sur2, hits give low values 0.989 | locus YDR318W, strain mcm21, hits give low values 0.996 | locus YDR334W, strain swr1, hits give low values 0.999 | locus YDR335W, strain msn5, hits give low values 0.997 | locus YDR388W, hits give low values 0.986 | locus YDR392W, strain spt3, hits give low values 1.05 | locus YDR502C, strain sam2, hits give low values 0.989 | locus YEL003W, strain gim4, hits give low values 1 | locus YEL037C, strain rad23, hits give low values 0.996 | locus YEL061C, strain CIN8 (second series), hits give low values 0.997 | locus YEL061C, strain CIN8, hits give low values 0.985 | locus YER015W, strain faa2, hits give low values 0.996 | locus YER016W, strain bim1, hits give low values 1.01 | locus YER110C, hits give low values 0.966 | locus YER111C, strain swi4, hits give low values 0.981 | locus YER155C, strain BEM2 (second series), hits give low values 0.973 | locus YER155C, strain BEM2, hits give low values 1 | locus YER167W, strain BCK2, hits give low values 0.991 | locus YFR010W, strain ubp6, hits give low values 0.984 | locus YGL078C, strain dbp3, hits give low values 0.984 | locus YGL086W, strain mad1, hits give low values 0.995 | locus YGL167C, strain pmr1, hits give low values 0.991 | locus YGL173C, strain kem1, hits give low values 0.994 | locus YGL227W, strain vid30, hits give low values 0.999 | locus YGL240W, strain doc1, hits give low values 0.978 | locus YGL248W, strain PDE1, hits give low values 0.978 | locus YGL253W, strain hxk2, hits give low values 0.992 | locus YGR078C, strain PAC10, hits give low values 0.988 | locus YGR135W, strain pre9, hits give low values 0.997 | locus YGR252W, strain gcn5, hits give low values 0.95 | locus YHR013C, strain ard1, hits give low values 0.999 | locus YHR027C, strain rpn1, hits give low values 1 | locus YHR030C, strain SLT2, hits give low values 0.997 and 1.02 | locus YHR079C, strain IRE1 (second series), hits give low values 0.998 | locus YHR079C, strain IRE1, hits give low values 1.05 | locus YHR094C, strain hxt1, hits give low values 0.988 | locus YHR129C, strain ARP1, hits give low values 0.963 | locus YHR142W, strain chs7, hits give low values 0.972 | locus YHR200W, strain rpn10, hits give low values 0.986 | locus YIL066C, strain RNR3, hits give low values 0.98 | locus YIL073C, strain SPO22, hits give low values 1.01 | locus YIL125W, strain kgd1, hits give low values 0.993 | locus YIR030C, strain dcg1, hits give low values 0.987 | locus YJL092W, strain hpr5, hits give low values 1 | locus YJL095W, strain BCK1 (second series), hits give low values 1.01 | locus YJL095W, strain BCK1, hits give low values 0.982 and 1.03 | locus YJL115W, strain asf1, hits give low values 0.988 | locus YJL129C, strain trk1, hits give low values 0.978 | locus YJL134W, strain LCB3, hits give low values 0.995 | locus YJL154C, strain vps35, hits give low values 1 | locus YJL164C, strain tpk1, hits give low values 1.02 | locus YJL166W, strain qcr8, hits give low values 0.976 | locus YJL168C, strain set2, hits give low values 0.992 | locus YJL187C, strain SWE1 (second series), hits give low values 0.984 | locus YJR043C, strain POL32, hits give low values 1 | locus YJR066W, strain TOR1, hits give low values 0.976
